Among the data in the supplement of paper PMC6555819 are PBM binding z-score values, retold here.

In this test the test system is VDR:RXRa (NR concentration 270 nM, RXRa partner concentration 90 nM). Description: PBM binding z-score (relative to random genomic background probes); higher = stronger binding; sequences stand for … in GC…GCGATTGACAGCGTAGAATGAAGG
The protocol:
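Protein-binding microarray (Agilent 4x180K custom design, double-stranded 60-nt probes: 5' GC cap, 34-nt variable region, 24-nt constant primer region; full probe sequence given). Purified or IVT nuclear receptor:RXRα heterodimers (3:1 NR:RXRα, mostly 270:90 nM) or homodimers were incubated for 1 h in PBS with 2% milk and no ligand, then detected with Alexa488 antibodies. Fluorescence from o1-orientation probes (~5 replicates averaged) was converted to z-scores against 500 random hg19 background probes. Variable regions are seed direct-repeat (DR0–DR5) sites, all their single-nucleotide variants and half-site ablations.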
As to TCTACTAGGTCAGTTGGTCAGCTAACGAGCTGCC, the PBM binding z-score came out at 0.701.
ATACCAAGGTGATCGTGAGGTCCTTGATACTAAC came in with a PBM binding z-score of 0.32.
Under AGAACGAGGGCAGTGAGTTGATAGCACGGGTGGC stands 3.91; under CGTCCAAGGACAGAGAGGTCAGTGAATGCCGAGT, 3.03; under ATCGCTAGGTAAAGATAGTTCAGTGAATGCAAAT, 0.0952.
Consider CCTCGGAGGACAACAGGAGGTCAGAGCTGCCAGA, for which the PBM binding z-score was found to be 2.
On to ATCGAAAGGACGTGAGGTGAGTATACAGAAAGGC, for which the PBM binding z-score is -0.301.
For CCGACTGGGGCAGAAAGGTTACCATTCCATCCGG, the PBM binding z-score is 0.567.
In turn, TCTTGTAGATCAATCGAGGTTAAGAAAGTGCGCT returned a PBM binding z-score of 1.75.
Under AACTCTAGGTAAGACTCAGTTCAGTGAAGAACGC stands 0.138.
In turn, TCATATAGGTAAATCCTAGGTGAAAGTCCGATCT yielded a PBM binding z-score of 0.7.
Sequence TCCTATAGGTAAATGCTAGGTGAAAGTCCGATCT gave a PBM binding z-score of 0.359.
For the sequence ACAATGAGGTTACCAAAGATCAGGGAAACGCTTG, the PBM binding z-score was 1.68.
Under CCGACTGGGCCAAGGTTACCATAACGCACAGCCA stands -0.185; under CCGACTAGGGCAGAAAGGTTACCATACCATCCGG, 1.13; under CCTAGCTGGTCAGGAGGTCACACACCGGATATGA, 3.73.
Regarding CCTGACGGGTCAAGGTTATAGCACGGGTGGTACG, the PBM binding z-score was 2.74.
On to CGGACGAGGGCATGAGTTGATAGCAAATGCCGAT, for which the PBM binding z-score came out at 1.21.
With ACTCGGAGGACAAAGGTTAGAGCTACGCCAGTGA, the PBM binding z-score amounted to 0.555.
With ATATCTAGGTTATCGGGTCATTCAGTTTGCGCAT, the PBM binding z-score was 5.12.
In the case of GCTTACGGGTCAAAGGCTATAGCATGAATAGAAT it was 3.47; in that of TCTTGTAGATCAACAGGAGGTTAGGAAAGATCGA, 0.0401; in that of CCTACCGGGCCACGAAAGGTCATTGATTCAGTGA, 4.1.
In the case of TTACCAAGGTGAAGGTCTTTGATCCCTCTGTAGA it was -0.00925; in that of GCGACTGGGGCATGAGCAGGTTACCATAACTTAA, -0.262.
In turn, CCGACTGGGGCAAATGTTACCATACTCAGTACGA yielded a PBM binding z-score of -0.22.
The sequence CGAACTCGGTCATTGACAGGACAGTGAATAGTAA came in with a PBM binding z-score of 0.452.
With CGTCCAGGGTCAAAGGTCAGTGAAGAGATGACGG, the PBM binding z-score is 6.53.
In turn, CCGACTGGGGCAAAGGTTACCATTCTCAGTACGA returned a PBM binding z-score of 1.43.
In the case of ACTATTAGTTGACTTAGGTCAACCGATACGACGC, the PBM binding z-score is 2.42.
Sequence TCATATAGGCAAAGGTGAAAGTCGAACGATATGA displayed a PBM binding z-score of 0.976.
The sequence TCATGTAGATCAGCAGGTTAAGAAAGCTGGCCAA came in with a PBM binding z-score of 0.442.
GTACCAAGGTGAAAAGGTCGTTGATGAGTAGGCG registered a PBM binding z-score of 2.59.
The sequence CCTTACGGGTAACTGACAGGTTATAGCATTTGGA yielded a PBM binding z-score of 0.0689.
CCTACTGGGCCATTCAGCGGTCATTGATCATATG had a PBM binding z-score of -0.109.
With GCATATAGATAATACAAGGTGAAAGTCCGATTGT, the PBM binding z-score was found to be 0.152.
Under CGTCAAAGTTTAACTAAGGTAACGTAAAGCACGC stands 0.861.
TCGAGTAGGTTACCTATGGGGCATTCAGCTTTCT came in with a PBM binding z-score of -0.0814.
The sequence GCTAGTTGGTAAGTAAAAGGTCACACACCGGTCG displayed a PBM binding z-score of 3.82.
For the sequence TCTGCTAGGTCAACCATGGTCAGCTAATCTGCTA, the PBM binding z-score is 2.27.
